Measurements as given in the supplement of paper PMC10121225.
Counter-ions that a name gives are not always drawn.

Test system: hN + hpA co-culture (H1 iNGN2 human neurons + human primary astrocytes)
Test: presynaptic density (SYNAPSIN1 puncta per MAP2 neurite area), Z-score vs DMSO controls; higher = more presynaptic puncta (synapse-promoting)
Settings: 3 µM; 72 h
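Also: immunostained co-cultures imaged by high-content microscopy, Z-score per plate against mean and SD of 0.1% DMSO wells, compounds added on differentiation day 18, analysed day 21.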

SMILES	presynaptic density (Z-score)
N#CC(=C(N)Sc1ccccc1N)C(C#N)=C(N)Sc1ccccc1N [1,4-Diamino-2,3-dicyano-1,4-bis[2-aminophenylthio]butadiene]	-0.048
CCOC(=O)N1CCC(=C2c3ccc(Cl)cc3CCc3cccnc32)CC1 [Loratadine]	1.78
CCNC(=O)c1noc(-c2cc(C(C)C)c(O)cc2O)c1-c1ccc(CN2CCOCC2)cc1	3.55
COC1CC2CCC(C)C(O)(O2)C(=O)C(=O)N2CCCCC2C(=O)OC(C(C)CC2CCC(OC(=O)C(C)(CO)CO)C(OC)C2)CC(=O)C(C)C=C(C)C(O)C(OC)C(=O)C(C)CC(C)C=CC=CC=C1C (stereo not drawn) [Temsirolimus (CCI-779]	0.145
CCCC(=O)Nc1cccc(NC(=O)c2ccccc2Br)c1	-0.374
CCN[C@H]1CN(CCCOC)S(=O)(=O)c2sc(S(N)(=O)=O)cc21 [Brinzolamide]	-0.474
Nc1ccc(C(=O)O)c(O)c1 [Sodium 4-Aminosalicylate]	0.294
CC1(COc2ccc3c(c2)ncn3-c2ccc3cccc(N4CCC(N)CC4)c3n2)COC1	-0.296
O=C(NNc1nc2cc(F)ccc2n2cccc12)c1cnccn1	-1.29
O=C(CCCCCCC(=O)Nc1ccc([C@H]2O[C@@H](CSc3nc(-c4ccccc4)c(-c4ccccc4)o3)C[C@@H](c3ccc(CO)cc3)O2)cc1)NO [Tubacin]	0.79
COC(=O)C1=C(C#N)NC(C)=C(C(=O)OC(C)C)C1c1cccc([N+](=O)[O-])c1 (stereo not drawn) [Nilvadipine]	-0.965
COc1ccnc2[nH]cc(C(=O)C(=O)N3CCN(C(=O)c4ccccc4)C[C@H]3C)c12	0.386
C=CCc1cccc(C=NNC(=O)CN2CCN(Cc3ccccc3)CC2)c1O	-1.87
CC(C)CCN1c2nc(Nc3cc(F)c(O)c(F)c3)ncc2N(C)C(=O)C1C (stereo not drawn)	2.11
COc1ccc(-c2nc3cc(C4=NNC(=O)CC4C)ccc3[nH]2)cc1 (stereo not drawn) [Pimobendan]	-0.704
Cc1cccc(CC(=O)N2CCc3c2ccc(-c2cn(C)c4ncnc(N)c24)c3F)n1	-0.752
CCOC(=O)C1=C(N)Oc2ccc(Br)cc2C1C(C#N)C(=O)OCC (stereo not drawn)	0.81
CC1C(=O)OC2C(O)C34C5CC(C(C)(C)C)C36C(OC(=O)C6O)OC4(C(=O)O5)C12O (stereo not drawn) [Ginkgolide B]	-0.504
O=C(Nc1cccnc1)N1CCC(Cc2cccc(Oc3ccc(C(F)(F)F)cn3)c2)CC1	-1.87

SMILES	presynaptic density (Z-score)
O=C1[C@H](Cc2ccc(O)cc2)N2C(=O)CCN(C(=O)NCc3ccccc3)[C@H]2CN1Cc1cccc2ccccc12	-0.969
O=C(Nc1ccccc1-c1cn2c(CN3CCNCC3)csc2n1)c1cnc2ccccc2n1	-1.26
O=C(Nc1cccc(Nc2ncc(Br)c(NCCc3cnc[nH]3)n2)c1)N1CCCC1	-0.439
CC(C)NCC(O)COc1ccc(COCCOC(C)C)cc1 (racemic)	-0.749
NC(=O)Nc1sc(-c2ccc(F)cc2)cc1C(N)=O	-1.69
CC(C)NCC(O)COc1cccc2ccccc12 (stereo not drawn) [Propranolol HCl]	0.278
CCC(CC)CC1(C(=O)Nc2ccccc2SC(=O)C(C)C)CCCCC1 [Dalcetrapib (JTT-705]	-0.463
O=C(O)CCc1ccc(NCc2cccc(Oc3ccccc3)c2)cc1 [4-[[(3-Phenoxyphenyl)methyl]amino]benzenepropanoic acid]	-0.812
O[C@@H](COc1cccc2ncccc12)CN1CCN(C2c3ccccc3[C@@H]3[C@H](c4ccccc42)C3(F)F)CC1 (stereo partly drawn)	-1.51
NCC(=O)Nc1ccc(-n2nc(C(F)(F)F)cc2-c2ccc3c(ccc4ccccc43)c2)cc1	-0.52
CNCc1ccc(-c2cc(-c3nc(-c4ccc(S(=O)(=O)C(C)C)cc4)cnc3N)on2)cc1	-1.03
C=CC(=O)N1CCC[C@@H](n2nc(-c3ccc(Oc4ccccc4)cc3)c3c(N)ncnc32)C1	-0.341
CC(C)(C)NC(=O)[C@H]1CC[C@H]2[C@@H]3CC[C@H]4NC(=O)C=C[C@]4(C)[C@H]3CC[C@]12C [Finasteride]	-0.206
CCN(c1cc(-c2ccc(CN3CCOCC3)cc2)cc(C(=O)NCc2c(C)cc(C)[nH]c2=O)c1C)C1CCOCC1	-0.342
Cc1cc(NC(=O)Nc2ccc(N(C)C)cc2)c2cc(F)cc(F)c2n1	0.301
N#Cc1c(O)c2c(-c3ccc(-c4ccccc4O)cc3)csc2[nH]c1=O	-1.26
O=c1cc(-c2ccc(O)cc2)oc2cc(O)cc(O)c12 [Apigenin]	0.0449
CN(C)Cc1ccc(-c2nc3cccc4c3n2CCNC4=O)cc1	-0.178
O=S(=O)(c1ccccc1)c1cnc2c(N3CCNCC3)cccc2c1	-0.943
